# Experimental data taken from the supplement of paper PMC8728848.
# The entries come from a sample that favours the strongest signals as a whole.
# How the values were obtained:
# Test in all cases: glycan array binding signal (z-score within array); higher = stronger binding
# Conditions in all cases: glycan notation: IUPAC condensed, linker removed
# [1] = biological target: Fuc(a1-2)Gal(b1-3)GlcNAc(b1-3)[Fuc(a1-3)[Gal(b1-4)]GlcNAc(b1-6)]Gal(b1-4)Glc
# Outline: (§1)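 The binding signal is a Z-score computed within each array. Data were drawn from 3228 arrays in the Consortium for Functional Glycomics database, restricted to those with a known protein sequence. Scores were averaged over arrays of the same protein sequence at different concentrations or buffers, and over linkers, and negative values can be taken as non-binding.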
# [2] = biological target: Fuc(a1-2)Gal(b1-3)[Fuc(a1-4)]GlcNAc(b1-2)Man(a1-3)[Fuc(a1-2)Gal(b1-3)[Fuc(a1-4)]GlcNAc(b1-2)Man(a1-3)]Man(b1-4)GlcNAc(b1-4)GlcNAc
# Outline: as §1
# [3] = biological target: Fuc(a1-2)Gal(b1-4)GlcNAc(b1-2)Man(a1-3)[Fuc(a1-2)Gal(b1-4)GlcNAc(b1-2)Man(a1-6)]Man(b1-4)GlcNAc(b1-4)GlcNAc
# Outline: as §1
# [4] = biological target: Fuc(a1-2)Gal(b1-4)GlcNAc(b1-2)Man(a1-3)[Fuc(a1-2)Gal(b1-4)GlcNAc(b1-2)Man(a1-6)]Man(b1-4)GlcNAc(b1-4)[Fuc(a1-6)]GlcNAc
# Outline: as §1
# [5] = biological target: Fuc(a1-2)Gal(b1-4)GlcNAc(b1-3)[Fuc(a1-3)[Gal(b1-4)]GlcNAc(b1-6)]Gal(b1-4)Glc
# Outline: as §1
# [6] = biological target: Fuc(a1-2)Gal(b1-4)GlcNAc(b1-6)GalNAc
# Outline: as §1
# [7] = biological target: Fuc(a1-2)Gal6S(b1-3)GlcNAc6S
# Outline: as §1
# [8] = biological target: Fuc(a1-2)Gal6S(b1-4)GlcNAc
# Outline: as §1
# [9] = biological target: Fuc(a1-2)[Gal(a1-3)]Gal(b1-3)GlcNAc(b1-6)GalNAc
# Outline: as §1
# [10] = biological target: Fuc(a1-2)[Gal(a1-3)]Gal(b1-4)GlcNAc(b1-2)Man(a1-3)[Fuc(a1-2)[Gal(a1-3)]Gal(b1-4)GlcNAc(b1-2)Man(a1-6)]Man(b1-4)GlcNAc(b1-4)GlcNAc
# Outline: as §1
# [11] = biological target: Fuc(a1-2)[GalNAc(a1-3)]Gal(b1-4)GlcNAc(b1-3)[Fuc(a1-2)[GalNAc(a1-3)]Gal(b1-4)GlcNAc(b1-6)]GalNAc
# Outline: as §1
# [12] = biological target: Fuc(a1-3)[Gal(b1-4)]GlcNAc(b1-3)GalNAc
# Outline: as §1
# [13] = biological target: Gal(b1-3)GlcNAc(b1-3)Gal(b1-4)GlcNAc(b1-3)Gal(b1-4)GlcNAc(b1-2)[Gal(b1-3)GlcNAc(b1-3)Gal(b1-4)GlcNAc(b1-3)Gal(b1-4)GlcNAc(b1-6)]Man(a1-6)[Gal(b1-3)GlcNAc(b1-3)Gal(b1-4)GlcNAc(b1-3)Gal(b1-4)GlcNAc(b1-2)Man(a1-3)]Man(b1-4)GlcNAc(b1-4)[Fuc(a1-6)]GlcNAc
# Outline: as §1
# [14] = biological target: Gal(b1-3)GlcNAc(b1-3)Gal(b1-4)GlcNAc(b1-6)[Gal(b1-3)GlcNAc(b1-3)]Gal(b1-4)Glc
# Outline: as §1
# [15] = biological target: Gal(b1-3)GlcNAc(b1-6)GalNAc
# Outline: as §1
# [16] = biological target: Gal(b1-3)[Fuc(a1-4)]GlcNAc(b1-2)Man(a1-3)[Gal(b1-3)[Fuc(a1-4)]GlcNAc(b1-2)Man(a1-6)]Man(b1-4)GlcNAc(b1-4)GlcNAc
# Outline: as §1
# [17] = biological target: Gal(b1-4)GlcNAc(b1-2)[Gal(b1-4)GlcNAc(b1-6)]Man(a1-6)[GlcNAc(b1-4)][Gal(b1-4)GlcNAc(b1-2)[Gal(b1-4)GlcNAc(b1-4)]Man(a1-3)]Man(b1-4)GlcNAc(b1-4)[Fuc(a1-6)]GlcNAc
# Outline: as §1
# [18] = biological target: Gal(b1-4)GlcNAc(b1-3)Gal(b1-4)GlcNAc(b1-3)Gal(b1-4)GlcNAc(b1-3)Gal(b1-4)GlcNAc(b1-2)[Gal(b1-4)GlcNAc(b1-3)Gal(b1-4)GlcNAc(b1-3)Gal(b1-4)GlcNAc(b1-3)Gal(b1-4)GlcNAc(b1-6)]Man(a1-6)[Gal(b1-4)GlcNAc(b1-3)Gal(b1-4)GlcNAc(b1-3)Gal(b1-4)GlcNAc(b1-3)Gal(b1-4)GlcNAc(b1-2)Man(a1-3)]Man(b1-4)GlcNAc(b1-4)[Fuc(a1-6)]GlcNAc
# Outline: as §1
# [19] = biological target: Gal(b1-4)GlcNAc(b1-3)Gal(b1-4)[Fuc(a1-3)GlcNAc(b1-6)]Gal(b1-4)Glc
# Outline: as §1
# [20] = biological target: Gal(b1-4)GlcNAc(b1-6)Gal(b1-4)GlcNAc(b1-6)GalNAc
# Outline: as §1
# [21] = biological target: Gal3S(b1-4)[Fuc(a1-3)]Glc6S
# Outline: as §1
# [22] = biological target: Gal3S(b1-4)[Fuc(a1-3)]GlcNAc
# Outline: as §1
# [23] = biological target: GalNAc(b1-4)GlcNAc
# Outline: as §1
# [24] = biological target: GalNAc4S6S(b1-4)GlcNAc
# Outline: as §1
# [25] = biological target: Glc(a1-4)Glc
# Outline: as §1
# [26] = biological target: Glc(a1-6)Glc(a1-6)Glc
# Outline: as §1
# [27] = biological target: Glc(b1-4)Glc
# Outline: as §1
# [28] = biological target: GlcNAc(a1-3)Gal(b1-4)GlcNAc
# Outline: as §1
# [29] = biological target: GlcNAc(a1-4)Gal(b1-4)GlcNAc(b1-3)Gal(b1-4)[Fuc(a1-3)]GlcNAc(b1-3)Gal(b1-4)[Fuc(a1-3)]GlcNAc
# Outline: as §1
# [30] = biological target: GlcNAc(a1-6)Gal(b1-4)GlcNAc
# Outline: as §1
# [31] = biological target: GlcNAc(b1-3)Gal(b1-4)GlcNAc(b1-2)[GlcNAc(b1-3)Gal(b1-4)GlcNAc(b1-6)]Man(a1-6)[GlcNAc(b1-3)Gal(b1-4)GlcNAc(b1-2)Man(a1-3)]Man(b1-4)GlcNAc(b1-4)GlcNAc
# Outline: as §1
# [32] = biological target: GlcNAc(b1-3)Gal(b1-4)GlcNAc(b1-3)Gal(b1-4)GlcNAc(b1-2)Man(a1-3)[GlcNAc(b1-3)Gal(b1-4)GlcNAc(b1-3)Gal(b1-4)GlcNAc(b1-2)Man(a1-6)]Man(b1-4)GlcNAc(b1-4)[Fuc(a1-6)]GlcNAc
# Outline: as §1
# [33] = biological target: GlcNAc(b1-3)Gal(b1-4)GlcNAc(b1-3)[GlcNAc(b1-3)Gal(b1-4)GlcNAc(b1-3)]GalNAc
# Outline: as §1
# [34] = biological target: GlcNAc6S(b1-3)Gal(b1-4)GlcNAc
# Outline: as §1
# [35] = biological target: Man(a1-2)Man(a1-3)Man
# Outline: as §1
# [36] = biological target: Man(a1-2)Man(a1-6)[Man(a1-3)]Man(a1-6)[Man(a1-2)Man(a1-2)Man(a1-3)]Man
# Outline: as §1
# [37] = biological target: Man(a1-3)[Man(a1-6)]Man(a1-6)[Man(a1-3)]Man
# Outline: as §1
# [38] = biological target: MurNAc(b1-4)GlcNAc
# Outline: as §1
# [39] = biological target: Neu5Ac(a2-3)Gal(b1-3)GalNAc(b1-3)Gal(b1-4)GlcNAc
# Outline: as §1
# [40] = biological target: Neu5Ac(a2-3)Gal(b1-3)GlcNAc(b1-2)Man(a1-3)[Neu5Ac(a2-3)Gal(b1-3)GlcNAc(b1-2)Man(a1-6)]Man(b1-4)GlcNAc(b1-4)GlcNAc
# Outline: as §1
# [41] = biological target: Neu5Ac(a2-3)Gal(b1-3)[GlcNAc(b1-6)]GalNAc
# Outline: as §1
# [42] = biological target: Neu5Ac(a2-3)Gal(b1-4)GlcNAc(b1-2)Man(a1-3)[GlcNAc(b1-4)][Neu5Ac(a2-3)Gal(b1-4)GlcNAc(b1-2)Man(a1-6)]Man(b1-4)GlcNAc(b1-4)GlcNAc
# Outline: as §1
# [43] = biological target: Neu5Ac(a2-3)Gal(b1-4)GlcNAc(b1-2)Man(a1-3)[Neu5Ac(a2-3)Gal(b1-4)GlcNAc(b1-2)Man(a1-6)]Man(b1-4)GlcNAc(b1-4)[Fuc(a1-6)]GlcNAc
# Outline: as §1
# [44] = biological target: Neu5Ac(a2-3)Gal(b1-4)GlcNAc(b1-3)[Neu5Ac(a2-3)Gal(b1-4)GlcNAc(b1-6)]GalNAc
# Outline: as §1
# [45] = biological target: Neu5Ac(a2-3)Gal(b1-4)GlcNAc(b1-6)[Gal(b1-3)]GalNAc
# Outline: as §1
# [46] = biological target: Neu5Ac(a2-3)Gal(b1-4)[Fuc(a1-3)]GlcNAc(b1-3)Gal
# Outline: as §1
# [47] = biological target: Neu5Ac(a2-3)Gal(b1-4)[Fuc(a1-3)]GlcNAc(b1-6)[Neu5Ac(a2-3)Gal(b1-3)]GalNAc
# Outline: as §1
# [48] = biological target: Neu5Ac(a2-3)Gal6S(b1-4)[Fuc(a1-3)]GlcNAc
# Outline: as §1
# [49] = biological target: Neu5Ac(a2-3)GalNAc
# Outline: as §1
# [50] = biological target: Neu5Ac(a2-6)Gal(b1-4)GlcNAc(b1-2)Man(a1-6)[GlcNAc(b1-2)Man(a1-3)]Man(b1-4)GlcNAc(b1-4)GlcNAc
# Outline: as §1
# [51] = biological target: Neu5Ac(a2-6)GlcNAc(b1-4)GlcNAc
# Outline: as §1
# [52] = biological target: Neu5Ac(a2-8)Neu5Ac(a2-8)Neu5Ac
# Outline: as §1
# [53] = biological target: Neu5Gc(a2-3)Gal(b1-4)GlcNAc
# Outline: as §1
binder,measurement,setting,value
GST Gap3 (Streptococcus parasanguinis) (protein) MTKQLISEIYWNEIRKGENYLYGSQIKFQEDLVNFYNPQLASGKPIVTFKSRTNYQGDRHSPDLPILIQGNRYLLEYQIDAVPANSFFLQLDFFNRQAEQIESIVLRNSGESFIFPKDTFTYTLTLMSAGCQSVTYQKFMIYDINDEEKKNHIVENRYLRELLPKDLDLVKNLIEYI,glycan array binding signal (z-score),[1],-0.027
same,glycan array binding signal (z-score),[2],2.3
same,glycan array binding signal (z-score),[3],3.16
same,glycan array binding signal (z-score),[4],-0.105
same,glycan array binding signal (z-score),[5],-0.573
same,glycan array binding signal (z-score),[6],-0.108
same,glycan array binding signal (z-score),[7],2.06
same,glycan array binding signal (z-score),[8],-0.073
same,glycan array binding signal (z-score),[9],-0.112
same,glycan array binding signal (z-score),[10],0.383
same,glycan array binding signal (z-score),[11],-0.377
same,glycan array binding signal (z-score),[12],0.287
same,glycan array binding signal (z-score),[13],4.03
same,glycan array binding signal (z-score),[14],0.052
same,glycan array binding signal (z-score),[15],0.002
same,glycan array binding signal (z-score),[16],3.61
same,glycan array binding signal (z-score),[17],0.228
same,glycan array binding signal (z-score),[18],2.32
same,glycan array binding signal (z-score),[19],-0.093
same,glycan array binding signal (z-score),[20],-0.125
same,glycan array binding signal (z-score),[21],1.61
same,glycan array binding signal (z-score),[22],-0.723
same,glycan array binding signal (z-score),[23],0.123
same,glycan array binding signal (z-score),[24],-0.267
same,glycan array binding signal (z-score),[25],3.14
same,glycan array binding signal (z-score),[26],0.005
same,glycan array binding signal (z-score),[27],-0.381
same,glycan array binding signal (z-score),[28],-0.406
same,glycan array binding signal (z-score),[29],2.24
same,glycan array binding signal (z-score),[30],0.544
same,glycan array binding signal (z-score),[31],3.45
same,glycan array binding signal (z-score),[32],0.269
same,glycan array binding signal (z-score),[33],-0.518
same,glycan array binding signal (z-score),[34],-0.145
same,glycan array binding signal (z-score),[35],-0.273
same,glycan array binding signal (z-score),[36],-0.335
same,glycan array binding signal (z-score),[37],-0.516
same,glycan array binding signal (z-score),[38],-0.582
same,glycan array binding signal (z-score),[39],-0.123
same,glycan array binding signal (z-score),[40],-0.211
same,glycan array binding signal (z-score),[41],-0.638
same,glycan array binding signal (z-score),[42],-0.195
same,glycan array binding signal (z-score),[43],2.2
same,glycan array binding signal (z-score),[44],-0.511
same,glycan array binding signal (z-score),[45],-0.323
same,glycan array binding signal (z-score),[46],-0.462
same,glycan array binding signal (z-score),[47],3.62
same,glycan array binding signal (z-score),[48],0.06
same,glycan array binding signal (z-score),[49],-0.101
same,glycan array binding signal (z-score),[50],-0.269
same,glycan array binding signal (z-score),[51],-0.465
same,glycan array binding signal (z-score),[52],0.585
same,glycan array binding signal (z-score),[53],-0.209
